Screening data (PubChem BioAssay)
Only some compounds are listed: those with a hit (about 27% of all), similar ones and a draw of the others.
CYP2C9 inh = blockers of cytochrome P450 2C9 activity – biochemical, luminescence, ADME assay, primary screen | inhibition, % at 5 µM | CYP2C9 Supersomes, luciferin-H conversion | actives 20% (n = 96,000);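 active means blocking of liver enzyme CYP2C9 beyond about 50% at 5 µM, limit read from the data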
sEH activator = soluble epoxide hydrolase activators, primary screen, biochemical, human sEH; activation, % at 2 µM; purified human sEH enzymatic activity, activator screen; actives 0.04% (n = 91,000); AID 717, 2007; in the data active means activation above about 37%
Target sequence (P34913 whole entry, looked up): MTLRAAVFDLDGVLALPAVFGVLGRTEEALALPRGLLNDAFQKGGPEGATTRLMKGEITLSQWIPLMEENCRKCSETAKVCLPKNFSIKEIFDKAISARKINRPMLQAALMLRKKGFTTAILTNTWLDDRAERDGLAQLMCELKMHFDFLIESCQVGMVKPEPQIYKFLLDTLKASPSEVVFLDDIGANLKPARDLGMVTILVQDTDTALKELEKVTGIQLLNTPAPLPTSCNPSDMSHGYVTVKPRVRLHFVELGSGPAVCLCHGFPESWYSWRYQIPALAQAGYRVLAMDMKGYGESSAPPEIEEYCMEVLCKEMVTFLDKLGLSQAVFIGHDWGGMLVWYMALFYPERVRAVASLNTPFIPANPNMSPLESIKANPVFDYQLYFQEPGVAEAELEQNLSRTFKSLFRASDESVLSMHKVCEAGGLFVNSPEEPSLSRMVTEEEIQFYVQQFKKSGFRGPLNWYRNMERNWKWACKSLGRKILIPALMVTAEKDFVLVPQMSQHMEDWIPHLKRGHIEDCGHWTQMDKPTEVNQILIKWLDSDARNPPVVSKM
sEH inhibitor = soluble epoxide hydrolase inhibitors, primary screen, biochemical, human sEH. Bifunctional epoxide hydrolase 2 (Homo sapiens), P34913. recombinant human sEH enzymatic activity assay. inhibition, % at 2 µM. actives 0.34% (n = 91,000). AID 707, 2007; in the data active means inhibition above about 80%
CYP2C19 act = human CYP2C19 activators, primary screen, biochemical, luminescence | Cytochrome P450 2C19 (Homo sapiens), P33261 | recombinant CYP2C19, luciferin-H EGE luminescence; active compounds read high; 0 = fully inhibited enzyme, 1 = untreated enzyme | activation factor at 5 µM | 96,000 tested, under 10 active | AID 1025, 2008;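 active means activation factor of at least 2 at 5 µM in the primary screen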;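 further: 0 = wells with 2.5 mM tranylcypromine and 1 = vehicle-only wells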
CYP2C9 activ = human CYP2C9 activators, primary screen, biochemical, luminescence. Cytochrome P450 2C9 (Homo sapiens), P11712. recombinant CYP2C9, luciferin-H conversion; active compounds read high; factor 1 = untreated enzyme, 0 = blocked. activation factor at 5 µM. actives 1.4% (n = 96,000);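 active means activation factor of 2 or more for CYP2C9 at a 5 µM dose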;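 further: 0 = sulfaphenazole-blocked wells and 1 = vehicle-only wells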
CYP2C19 inhib = blockers of cytochrome P450 2C19 activity – biochemical, luminescence, ADME assay, primary screen. P33261. CYP2C19 Supersomes, luciferin-H EGE luminescence, 30 min. inhibition, % at 5 µM. actives 21% (n = 96,000);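 active means CYP2C19 inhibition above a set limit at 5 µM in the primary screen, cut at about 50% in these data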;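 further: plate controls were negative control wells for no effect and 2.5 mM tranylcypromine positive control for full effect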
* hit, by the source's call.

Results for Cc1cc(C)nc(-n2c(Nc3ccccc3)cc(=O)c3c(C)n(-c4ccccc4)c(=O)nc32)n1 ?
sEH activator: 0.9; sEH inhibitor: -1.6

What do the screens show for `Cc1sc2ncnc(N[C@@H](CCC(=O)O)C(=O)O)c2c1C`?
CYP2C9 inh: 4.5; sEH activator: 2.4; sEH inhibitor: -0.3; CYP2C19 act: 1.1; CYP2C9 activ: 1; CYP2C19 inhib: -8.4

Results for C#CCOc1c(Br)cc(/C=N\NC(=O)CN2CCOCC2)cc1OCC ?
CYP2C9 inh: 58.8*; sEH activator: 5.5; sEH inhibitor: -3.5; CYP2C19 act: 0.7; CYP2C9 activ: 0.4; CYP2C19 inhib: 31.2

How did COc1ccc(Cn2nnnc2C(c2ccccc2)N2CCN(C3CCCC3)CC2)cc1 (stereo unspecified) do in these assays?
CYP2C9 inh: 11.0; CYP2C19 act: 0.2; CYP2C9 activ: 0.9; CYP2C19 inhib: 77.7*

How did O=C1C=C(NCC2CCCO2)CC(c2ccccc2)C1 (stereo unspecified) do in these assays?
CYP2C9 inh: -2.7; sEH activator: -4.4; sEH inhibitor: 3.9; CYP2C19 act: 0.3; CYP2C9 activ: 1; CYP2C19 inhib: 73.0*

Results for O=C(CCn1c(=O)[nH]c2ccccc2c1=O)Nc1ccccc1 ?
CYP2C9 inh: 47.4; sEH activator: 2.5; sEH inhibitor: -1.3; CYP2C19 act: 0.5; CYP2C9 activ: 0.5; CYP2C19 inhib: 52.9*

How did CON1C(=O)C(=O)N(OC)C(C)(C)C1C (stereo unspecified) do in these assays?
CYP2C9 inh: 3.2; sEH activator: 14.5; sEH inhibitor: -16.9; CYP2C19 act: 1; CYP2C9 activ: 1; CYP2C19 inhib: 0.9

How did O=C(O)c1ccc(CSCc2ccco2)cc1 do in these assays?
CYP2C9 inh: -4.0; sEH activator: -7.6; sEH inhibitor: 5.9; CYP2C19 act: 0.8; CYP2C9 activ: 1; CYP2C19 inhib: 15.1

What do the screens show for `Cc1ccc2c(c1)N(C(=O)c1ccco1)C(C)(C)c1ssc(=S)c1-2`?
CYP2C9 inh: 53.8*; sEH activator: 5.1; sEH inhibitor: -8.9; CYP2C19 act: 0.7; CYP2C9 activ: 0.5; CYP2C19 inhib: 33.0

What do the screens show for `CC1CCCCN1CCNC(=O)CN1C(=O)COc2ccccc21` (stereo unspecified)?
CYP2C9 inh: -7.6; CYP2C19 act: 1.1; CYP2C9 activ: 1.1; CYP2C19 inhib: -7.5

Results for CSc1ccccc1-n1nnnc1SCC(=O)Nc1ccccc1C ?
CYP2C9 inh: -231.8; sEH activator: -5.5; sEH inhibitor: 5.8; CYP2C19 act: 0.1; CYP2C9 activ: 3.3*; CYP2C19 inhib: 87.0*

Results for Cc1ccc(C(=O)c2cn[nH]c2-c2ccccc2O)cc1 ?
CYP2C9 inh: 44.1; sEH activator: -9.8; sEH inhibitor: 7.2; CYP2C19 act: 0.1; CYP2C9 activ: 0.6; CYP2C19 inhib: 89.2*

What do the screens show for `O=C(Cn1c(=O)sc2ccccc21)Nc1ccccc1`?
CYP2C9 inh: 60.1*; sEH activator: 0.5; sEH inhibitor: 1.6; CYP2C19 act: 0.6; CYP2C9 activ: 0.4; CYP2C19 inhib: 43.4

What do the screens show for `Cc1ccc(S(=O)(=O)N2CCC(C(N)=O)CC2)c(C)c1C`?
CYP2C9 inh: -23.4; sEH activator: 3.7; sEH inhibitor: -3.2; CYP2C19 act: 0.7; CYP2C9 activ: 1.2; CYP2C19 inhib: 29.3

Results for O=C(O)C(Cc1ccccc1)n1cnnn1 (stereo unspecified) ?
CYP2C9 inh: 2.5; sEH activator: -7.9; sEH inhibitor: 7.4; CYP2C19 act: 1; CYP2C9 activ: 1; CYP2C19 inhib: -3.1

How did Cc1ccc2c(c1)nnn2C1CCN(C(=O)c2cccs2)CC1 do in these assays?
CYP2C9 inh: 71.9*; sEH activator: 7.2; sEH inhibitor: -7.8; CYP2C19 act: 0.3; CYP2C9 activ: 0.3; CYP2C19 inhib: 67.1*

How did O=C(O)COc1ccc2c(-c3ccccc3)cc(=O)oc2c1 do in these assays?
CYP2C9 inh: -8.0; sEH activator: -16.8; sEH inhibitor: 17.2; CYP2C19 act: 1; CYP2C9 activ: 1.1; CYP2C19 inhib: 4.7

How did Cc1ccc(-c2nc(CSCC(=O)N3CCN(c4ccccn4)CC3)c(C)o2)cc1 do in these assays?
CYP2C9 inh: -60.2; sEH activator: -10.9; sEH inhibitor: 10.1; CYP2C19 act: 0.7; CYP2C9 activ: 1.6; CYP2C19 inhib: 29.1

How did CC(C)(C)NC(=O)C(c1ccco1)N(C(=O)Cn1nnc(-c2ccc(F)cc2)n1)c1ccccc1F (stereo unspecified) do in these assays?
CYP2C9 inh: 11.8; sEH activator: 16.3; sEH inhibitor: -12.2; CYP2C19 act: 0.8; CYP2C9 activ: 0.9; CYP2C19 inhib: 23.4

How did C=CCSc1nc2c(c(=N)n1CC=C)C1CCCC1S2 (stereo unspecified) do in these assays?
CYP2C9 inh: 35.7; sEH activator: 12.1; sEH inhibitor: -14.6; CYP2C19 act: 0.7; CYP2C9 activ: 0.6; CYP2C19 inhib: 31.9

How did CCc1ccccc1NC(=O)c1cc2sccc2n1C do in these assays?
CYP2C9 inh: -9.7; sEH activator: 9.7; sEH inhibitor: -5.8; CYP2C19 act: 0.7; CYP2C9 activ: 1.1; CYP2C19 inhib: 25.3

How did O=C(COC(=O)c1cc(S(=O)(=O)N2CCc3ccccc3C2)ccc1Cl)NCc1ccco1 do in these assays?
CYP2C9 inh: 66.3*; sEH activator: -21.0; sEH inhibitor: 20.3; CYP2C19 act: 0.6; CYP2C9 activ: 0.3; CYP2C19 inhib: 40.5

How did CCOc1ccc(NC(=O)c2cnc3scc(C)n3c2=O)cc1 do in these assays?
CYP2C9 inh: -180.1; CYP2C19 act: 1.1; CYP2C9 activ: 2.8*; CYP2C19 inhib: -13.3

How did COc1cc(S(=O)(=O)N(Cc2ccc(C)cc2)C2CCCCC2)ccc1-n1cnnn1 do in these assays?
CYP2C9 inh: 84.3*; CYP2C19 act: 0.1; CYP2C9 activ: 0.2; CYP2C19 inhib: 86.5*

Results for CC(=O)Cn1c(C(F)(F)F)nc2ccccc21 ?
CYP2C9 inh: -13.6; sEH activator: 4.3; sEH inhibitor: -4.5; CYP2C19 act: 1.1; CYP2C9 activ: 1.1; CYP2C19 inhib: -13.0

What do the screens show for `COc1ccccc1NC(=O)c1cc2n(n1)C(C(F)(F)F)CC(c1ccc3c(c1)OCO3)N2` (stereo unspecified)?
CYP2C9 inh: 75.1*; sEH activator: 18.4; sEH inhibitor: -20.7; CYP2C19 act: 0.2; CYP2C9 activ: 0.2; CYP2C19 inhib: 81.3*
